PubChem BioAssay (NCI)
Values joined by “and” are separate entries in the source; they are usually repeats but may differ in a detail not shown here. Identical values can stand only once. The panel holds about 83,000 compounds, 20% with a hit somewhere; the sample as a whole holds those more often.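 How to read the values: 0–100, growth inhibition (40 = 60% inhibited); 0, no net growth; -100 to 0, cell death (-40 = 40% of starting cells died; -100 = all dead).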 Active and inactive are the calls of the source. How the source made its calls: active means growth percent below 10; inactive means the rest.

These compounds were tested on HL-60(TB) leukemia (assay: NCI-60 one-dose screen, 48 h (100 = growth as untreated, 0 = no growth, -100 = all killed)). Settings: 10 µM unless noted.

Compound | growth
O=C(N1c2ccccc2Sc2ccccc21)n1ccc2cccnc21 | 25.2% (inactive)
COc1cc(C2CC(c3ccc(C)cc3)=Nc3c(N)nc(N)nc3N2)ccc1Oc1nc(Nc2ccc(F)cc2)nc(N(C)C)n1 (configuration not stated) | 52% (inactive)
O=C1Nc2cc(Cl)ccc2/C1=C/c1cccc(OCc2ccccc2)c1 | -25.3% (active)
Cc1ccc(C(=O)C[n+]2cccc3c4ccccc4ccc32)cc1 | 1.77% (active)
CCCCSc1nc(NCCc2c[nH]c3ccccc23)c(C#N)c(-c2ccc(OC)cc2)n1 | 42.5% (inactive)
CCOC(=O)C1=C(N)N(c2ccccc2)C2=C(C(=O)CC(C)(C)C2)C1c1ccc(Cl)cc1Cl (configuration not stated) | 1.24% (active)
Cn1cc(-c2cc(N)n3nc(-c4cn(C)c5ccccc45)cc3n2)c2cc(F)ccc21 | -20.1% (active)
CN(C)c1nc(NCCNS(=O)(=O)c2ccc(C(=O)/C=C/c3ccc(C(F)(F)F)cc3)cc2)nc(Nc2ccc(F)cc2)n1 | -21.8% (active)
Cc1nn(-c2ccccc2)c2nc(C)n(CC(=O)N/N=C/c3ccccc3O)c(=O)c12 | 7.2% (active)
Cc1ccc(Cc2cnc(NC(=O)c3ccc(/C=C4\SC(=S)N(C)C4=O)cc3)s2)cc1 | 18% (inactive)
CC1=C(C(=O)c2ccccc2)C(c2cccc(Cl)c2Cl)n2c(nc3ccccc32)N1 (configuration not stated) | 36.1% (inactive)
O=C1C=CC(=CC=C2N(Cc3ccc4ccccc4c3)c3ccccc3N2Cc2ccc3ccccc3c2)C=C1 | -26.5% (active) and -21.5% (active)
Cn1cc(-c2nc(N)nnc2-c2c[nH]c3ccc(Br)cc23)c2cc(Br)cnc21 | -35.8% (active)
Cc1ccc(-c2nc(Nc3ccc(C)c(S(N)(=O)=O)c3)c3ccccc3n2)cc1 | 89.1% (inactive)
O=C(CSc1nnc(-c2c[nH]c3ccccc23)n1-c1ccccc1)Nc1ccc(C(=O)/C=C/c2ccc(Cl)cc2)cc1 | 66.8% (inactive)
O=C1c2cccc3c(N4CCN(Cc5ccccc5)CC4)ccc(c23)C(=O)N1c1cccc(-c2nn(-c3ccccc3)cc2-c2nc3ccccc3s2)c1 | 105% (inactive)
CCC1(OC(=O)c2ccccc2SSCCOC(=O)CCCCC2SCC3NC(=O)NC32)C(=O)OCc2c1cc1n(c2=O)Cc2cc3ccccc3nc2-1 (configuration not stated) | 76.7% (inactive)
